From PubChem BioAssay
ATXN viability: cell viability loss in ATXN counter-screen. S2 cells (HEK-293 line with an ATXN2-luciferase reporter) viability, CellTiter-Fluor protease fluorescence, 24 h. Potency, µM (series often up to 56.7 µM), most hits filed as cytotoxic. 0.49% of 400,000 active. AID 651635; note: nearly all actives have a fitted effect of over 40% in size
HTT aggregate: reduces HttQ103-GFP aggregates in PC12 cells. PC12 HttQ103-GFP aggregates, Acumen cytometry, 40 h. Potency, µM (top dose mostly 46.1 µM), for inactives: at the top dose activity change, negative = inhibition, most hits filed as inhibitors. 1.1% of 220,000 active; note: % is set by controls: 0 for no effect and ±100 for the full control effect; nearly all actives have a fitted effect of over 60% in size
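Huntingtin Q103 exon 1–GFP aggregates in induced PC12 cells (100 nM tebufenozide) were quantified by cytometry from lysates, with compounds dosed in titration.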
ATXN2 expr inh: ATXN2 expression inhibition; HEK-293 ATXN2-luciferase reporter, luminescence, 24 h; Potency, µM (titrated, usually from 57 µM), for inactives: at the highest dose activity change, negative = inhibition, most hits filed as inhibitors; 0.72% of 360,000 active; AID 1745845; note: % is set by controls: 0 for no effect and ±100 for the full control effect; nearly all actives have a fitted effect of over 55% in size
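ATXN2-luciferase reporter cells (luciferase flanked by upstream and downstream ATXN2 gene portions) were treated 24 h at 37 °C with compounds at up to 57 uM. SteadyGlo luminescence gave expression; GF-AFC fluorescence gave viability.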
TGFb SMAD3 inh: inhibitors of TGF-b signaling | HepG2 CAGA-GFP TGF-b/SMAD3 reporter, GFP fluorescence, 18 h; TGF-beta stimulated, 500 pg/mL final | Potency, µM (titrated, usually from 46.1 µM), without a hit: at the top dose activity, negative = inhibition, actives largely listed as inhibitors | 1.2% of 410,000 active; note: % is set by controls: 0 for no effect and ±100 for the full control effect; nearly all actives have a fitted effect of over 65% in size
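Read-out: total well GFP (ex488/em500-530) summed from mean per-cell fluorescence. Cells: HEPG2 CAGA-GFP, 1% FBS DMEM, 18 h at 37 degrees C with 500 pg/mL final TGF-beta. Unstimulated wells served as the full-inhibition control; stimulated DMSO wells = 0%.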
HepG2 viability: HepG2 cytotoxicity, counter-screen for TGF-b inhibitors | HepG2 CAGA-GFP viability, ATP luminescence, 18 h | Potency, µM (doses to about 46.1 µM), for inactives: top-dose activity change, negative = cytotoxicity, usual class: cytotoxic | 0.76% of 410,000 active
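CellTiter-Glo luminescence gave cytotoxicity after 18 hours at 37 degrees C. The cells were HepG2 CAGA-GFP in 1% FBS DMEM, stimulated with 500 pg/mL TGF-beta after compound addition. %Activity was normalised to no-cell wells (complete cell-killing) and DMSO (no toxicity), and curves were fitted and classified.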
HTT ATP protect: protects HTT-Q103 PC12 cells, measured by ATP | 0.14% of 230,000 active | PC12 HTT-Q103 induced, cytoprotection, ATP luminescence, 40 h | Potency, µM (doses to about 56.4 µM), without a hit: cytoprotection (ATP increase), usual class: activators | AID 1471; note: % of control where 0% means no effect; nearly all actives have a fitted effect of over 45% in size
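Cells were plated at 1500 per well in phenol red-free DMEM with 5% equine and 5% calf serum. Tebufenozide (100 nM final) and compounds were added, then ATPlite reagent, and luminescence was read.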
Active calls of the source: *; i = inactive; ? = inconclusive; nt = no result given; [ ] = dose if it differs, or a comment. Compounds with a hit are over-represented: about 2.8% of the library has one in this group of screens. Calls come from the whole dose curve; as a rule, active = well fitted curve in the direction sought with a large enough effect; inconclusive = small, poorly fitted or top-dose-only effect, or another doubt; inactive = no such curve, though single readings can be large; an effect the other way counts as inactive or inconclusive. Potency is the fitted concentration of half-maximal effect.

SMILES	ATXN viability	HTT aggregate	ATXN2 expr inh	TGFb SMAD3 inh	HepG2 viability	HTT ATP protect
CCCCCCC(=O)Nc1ccc(C(=O)N/N=C/c2cccnc2)cc1	i	5%	29%	-4%	-1%	-26%
CC(C)C[C@H]1CNC(=S)N1CC1CCCN1C[C@H](Cc1ccc(O)cc1)N1C[C@H](Cc2ccccc2)N(CC2CCCCCC2)C1=S (stereo partly drawn)	i	nt	-12%	?	-27%	nt
CC(=O)Nc1ccc(S(=O)(=O)N2CCc3nc(COc4ccccc4)c4c(c3C2)CO[C@@H](C)C4)cc1	nt	nt	nt	nt	nt	-17%[10 µM]
Cc1ncc(C[n+]2csc(CCOC(=O)CC34CC5CC(CC(C5)C3)C4)c2C)c(N)n1	?	6%	-4%	?	2%	22%[10 µM]
O=C(Cc1ccccc1)NCC(=O)OCC(=O)c1cccc2ccccc12	nt	nt	nt	4%	-17%	nt
Cc1ccc2c(c1)Oc1ccc([N+](=O)[O-])cc1C(=O)N2	i	-5%	-24%	13%	1%	-34%
CN(C)/[N+]([O-])=N/Oc1ccc([N+](=O)[O-])cc1C(F)(F)F	nt	nt	nt	-1%	-33%	nt
Cc1cc(C(=O)N/N=C/c2cc(Br)cc(Br)c2OC(=O)c2cccc(F)c2)n[nH]1	nt	-4%[9.22 µM]	?	-3%	-35%	14%[10 µM]
CCCCCCCC[n+]1cccc2c3ccccc3ccc21	?	?	nt	1.4µM*	-10%	-161%
COc1ccc(-c2[nH]c(-c3ccccc3)nc2SCC(=O)Nc2ccc3c(c2)OCCO3)cc1	?	nt	?	-22%	-5%	nt
Oc1c(C(c2ccccn2)N2CCC(Cc3ccccc3)CC2)cc(Cl)c2cccnc12 (stereo not drawn)	nt	?	?	16µM*	-48%	-104%
COc1ccc(Br)cc1/C=N/NC(=O)c1cc(Br)ccc1O	nt	-14%	nt	nt	nt	-6%
CSc1ccc(/C=C/c2nc3ccccc3n2S(=O)(=O)c2cccc(Cl)c2)cc1	i	nt	?	-6%	-96%	nt
CC(C)=CCc1c(O)cc2c(=O)c3ccc(O)cc3oc2c1O	?	nt	23%	?	-38%	nt
C(=C\c1nc2ccccc2s1)/c1ccc2c(c1)OCO2	nt	nt	nt	4%	-25%	nt
CCn1c(/C=C/N(C)c2ccccc2)[n+](CC)c2ccc(Cl)cc21	?	4.5µM*	?	?	-29%	-59%[10 µM]
CC(C)=CCc1c(O)cc(O)c2c(=O)c3c(CC=C(C)C)c(O)ccc3oc12	25µM*	nt	?	4µM*	16µM*	nt
O=C(N/N=C\c1ccccn1)c1ccccc1O	i	?	-54%	?	3.2µM*	-55%
CCOC(=O)CSC1=NC(=O)/C(=C/c2ccc(OC)cc2)S1	7.9µM*	-15%	7.1µM*	?	-41%	-16%[10 µM]
C[C@@H]1[C@@H](Sc2ccccc2)CC(=O)O[C@@H]1c1ccc(-c2ccccc2)cc1	22µM*	nt	18µM*	?	11µM*	nt
Cc1cc(C)c2c(C)ccnc2c1	nt	nt	nt	-4%	1%	nt
Cc1cccc(N2CCN(C(c3cccs3)c3nnnn3C(C)(C)C)CC2)c1C (stereo not drawn)	i	11µM*	?	?	-34%	11%[10 µM]
Cc1cc(C)c(NC(=O)CSc2nc3ccc(NC(=O)CSc4nnnn4-c4ccccc4)cc3s2)c(C)c1	?	10µM*	-14%	0%	-22%	nt
Cc1ccc(Cc2c(C3CCCCC3)nc3ccc(C)cn23)cc1	13µM*	nt	16µM*	?	-56%	nt
Cc1ccc(S(=O)(=O)N(C)Cc2ccc(C(=O)N/N=C/c3ccc(OC(F)F)cc3)cc2)cc1	11µM*	-17%	?	?	5%	17%[10 µM]
O=C(O)/C=C\C(=O)Nc1ccc2c(c1)-c1ccccc1C2	nt	nt	nt	nt	nt	3%[10 µM]
C[C@H](O)[C@H](O)[C@@H](O)c1cnc2nc(N)[nH]c(=O)c2n1	nt	nt	nt	nt	nt	-1%
COc1ccc([N+](=O)[O-])cc1NC(=S)NC(NC(=O)C(c1ccccc1)c1ccccc1)C(Cl)(Cl)Cl (stereo not drawn)	?	?	22µM*	4.5µM*	-29%	-63%
CCOc1ccc(N=C(C)Nc2ccc(OCC)cc2)cc1	i	nt	nt	nt	nt	nt
